Records with an inconclusive call do not appear. A call without a number means that no potency is given here. Some compounds were tested as several samples or in several runs, with calls that do not always agree. The source made the active and inactive calls. Calls follow the shape of the full dose curve.
Potency is read from the fitted curve at half-maximal effect.

The assay in a line: qHTS assay to identify small molecule agonists of the NFkB signaling pathway - cell viability counter screen (AID 1159515). Also: nearly all actives have a fitted effect of over 55% in size. As to conditions: NFkB-bla ME-180 viability, CellTiter-Glo luminescence, 5 h; series mostly up to 61 µM. The text has this: National Center for Advancing Translational Sciences [NCATS]
NIH Chemical Genomics Center [NCGC]
U.S. Environmental Protection Agency [EPA]
National Institutes of Environmental Health Sciences [NIEHS]
National Toxicology Program [NTP]
U.S. Food and Drug Administration [FDA]
Transcription factors and their stimulated target gene expression play pivotal roles across many cellular processes including responses to environmental stimuli. Proper regulation of associated pathways is critical to maintain cell health and function. Constitutive activation of transcription factor pathways has been implicated in tumors as it may block cellular functions such as apoptosis and lead to invasion and metastasis. One important transcription factor that stimulates gene expression in response to cytokines, UV radiation, and other stimuli is nuclear factor-kappa B (NFkB). To measure activation of the NFkB pathway, the CellSensor NFkB-bla ME-180 cell line (Life Technologies, Carlsbad, CA) that stably expresses beta-lactamase reporter gene under the regulation of a NF-kB response element was used. This assay allows measurement of the NFkB pathway activity induced by compounds in a ME-180 cell line. This system quantitates NF-kB activity using a FRET-based assay system where beta-lactamase expression disrupts FRET, allowing for fluorescent measurement of activity. This cell line has been used to screen the Tox21 10K compound library and to identify compounds that induce the NFkB pathway activity. The cytotoxicity of the Tox21 compound library against the NFkB-bla ME-180 cell line was tested in parallel by measuring cell viability using the CellTiter-Glo assay in the same wells.
Tox21 Assay Protocol Summary:
NFkB-bla ME-180 cells were dispensed at 2,000 cells/6 uL of assay medium per well into black wall/clear-bottom 1536-well plates using a Multidrop Combi (ThermoFisher Scientific, Waltham, MA) dispenser. After the assay plates were incubated at 37 C and 5% CO2 for an overnight, 23 nL of compounds dissolved in DMSO, positive controls or DMSO only was transferred to the assay plate by a Pintool station (Kalypsys, San Diego, CA). The assay plates were incubated at 37 C and 5% CO2 for 5 hr. One uL of LiveBLAzer B/G FRET substrate (Life Technologies) was added using a Flying Reagent Dispenser (Aurora Discovery, San Diego, CA) and the plates were incubated at room temperature for 1.5 hr. Fluorescence intensity (405 nm excitation, 460 nm and 530 nm emissions) was measured using an Envision plate reader (PerkinElmer, Shelton, CT). For cytotoxicity, 3 ul/well of CellTiter-Glo reagent was added into the assay plates using an FRD. After 30 min incubation at room temperature, the luminescence intensity was measured using a ViewLux plate reader (PerkinElmer).
Consider `C[N+](C)(C)CCO`, for which the Potency result is “inactive”.

Turning to `Cc1ccc(C(C)(C)C)cc1`, the Potency result is “inactive”.

Consider `O=C(O)c1ccc(O)cc1`, for which the Potency result was “inactive”.

Turning to `Cc1ccc(/C(=C\CN2CCCC2)c2ccccn2)cc1`, the Potency result is “inactive”.

In the case of `CCCCCCCC/C=C\CCCCCCCC(=O)O`, the Potency result is “inactive”.

Consider `CCOC(=O)C(C)Oc1ccc(Oc2cnc3cc(Cl)ccc3n2)cc1` (stereo not given), for which the Potency entry was “inactive”.

On to `Brc1nc2ccccc2s1`, for which the Potency result was “inactive”.

Take `CCCOCCO`: the Potency entry was “inactive”.

In the case of `Oc1c(Cl)ccc(Cl)c1Cl`, the Potency result was “inactive”.

As to `Cc1cccc(Nc2ccccc2C(=O)O)c1C`, the Potency result was “inactive”.

With `Cc1ccc(C)c(O)c1`, the Potency entry was “inactive”.

Consider `O=S1(=O)CCCO1`, for which the Potency entry is “inactive”.

For `C=C[C@H]1CN2CC[C@H]1C[C@@H]2[C@@H](O)c1ccnc2ccc(OC)cc12`, the Potency result is “inactive”.

With `CCC(=O)O[C@H]1[C@H](O[C@@H]2[C@@H](C)[C@H](O[C@H]3C[C@@](C)(OC)[C@@H](O)[C@H](C)O3)[C@@H](C)C(=O)O[C@H](CC)[C@@](C)(O)[C@H](O)[C@@H](C)C(=O)[C@H](C)C[C@@]2(C)O)O[C@H](C)C[C@@H]1N(C)C`, the Potency is 36.4 µM (active) and inactive.

Turning to `CCCCCC=O`, the Potency result was “inactive”.

Turning to `CN1CCOCC1`, the Potency result is “inactive”.

Regarding `O=C1CCc2ccccc2O1`, the Potency entry was “inactive”.

Take `COc1ccc2nc(N)sc2c1`: the Potency entry was “inactive”.

`CC[C@]12CCCN3CCc4c(n(c5ccccc45)[C@@](O)(C(=O)OC)C1)[C@@H]32`: the Potency entry was “inactive”.

In the case of `Nc1cc(Cl)c(N)c(Cl)c1`, the Potency result is “inactive”.

As to `C=CC(C)(O)CCC=C(C)C` (stereo not given), the Potency entry is “inactive”.

`C1COCCN1`: the Potency result was “inactive”.

Regarding `CCCCCCCCCCCCO`, the Potency entry is “inactive”.

In the case of `NCCN`, the Potency entry is “inactive”.

Turning to `Cc1ccc(S(=O)(=O)NCl)cc1`, the Potency entry is “inactive”.

For the compound `NCCOCCO`, the Potency result is “inactive”.

Regarding `COc1ccc(C(=O)c2ccccc2O)c(O)c1`, the Potency entry is “inactive”.

On to `C1CN(SSN2CCOCC2)CCO1`, for which the Potency result is “inactive”.

Turning to `COC(=O)c1ccc(C)cc1`, the Potency entry was “inactive”.

On to `CNC[C@H](O)c1ccc(O)c(O)c1`, for which the Potency result is “inactive”.

Consider `c1ccc2c(c1)[nH]c1ccccc12`, for which the Potency result was “inactive”.

With `Cc1ccc(S(=O)(=O)O)cc1C`, the Potency entry was “inactive”.

As for `[O-]/[N+](=N\O)c1ccccc1`, the Potency entry was “inactive”.

As for `OC[C@H]1O[C@@H]2O[C@H]3[C@H](O)[C@@H](O)[C@@H](O[C@H]4[C@H](O)[C@@H](O)[C@@H](O[C@H]5[C@H](O)[C@@H](O)[C@@H](O[C@H]6[C@H](O)[C@@H](O)[C@@H](O[C@H]7[C@H](O)[C@@H](O)[C@@H](O[C@H]1[C@H](O)[C@H]2O)O[C@@H]7CO)O[C@@H]6CO)O[C@@H]5CO)O[C@@H]4CO)O[C@@H]3CO`, the Potency result was “inactive”.

For `O=[Se](O)O`, the Potency result was “inactive”.

Turning to `C=C1C[C@H]2[C@@H]3C=C(C)C4=CC(=O)CC[C@]4(C)[C@H]3CC[C@]2(C)[C@@]1(OC(C)=O)C(C)=O`, the Potency entry is “inactive”.

As to `CCCCCC1C(=O)CCC1CC(=O)OC` (stereo not given), the Potency result is “inactive”.

Regarding `CC(=O)[C@@]1(O)CC[C@H]2[C@@H]3C[C@H](C)C4=CC(=O)C=C[C@]4(C)[C@@]3(F)[C@@H](O)C[C@@]21C`, the Potency result was “inactive”.

In the case of `COCCOCCOCCO`, the Potency entry was “inactive”.

As to `Nc1cc([N+](=O)[O-])ccc1C(=O)O`, the Potency entry is “inactive”.

Source of the values: PubChem BioAssay (Tox21).
